PubChem BioAssay AID1209 (Sanford-Burnham Center for Chemical Genomics, 2008)
Values joined by “and” are separate entries in the source; they are usually repeats but may differ in a detail not shown here. Identical values can stand only once. Among all 190,000 compounds or so, about 810 (0.43%) were called active. Cut-off read from the data, not from the text of the source: active = inhibition above about 50%; inactive = the rest. Only a selection was taken, and actives are over-represented in it overall.

target: Mannose-6-phosphate isomerase (Homo sapiens) (UniProt P34949); test: MPI enzyme activity inhibition – biochemical, fluorescence intensity, coupled assay, primary screen (AID 1209); conditions: purified PMI enzyme, at 20 µM, hits give high values;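 note: plate controls were DMSO vehicle for no effect and wells lacking substrate for full effect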
Sequence (P34949 whole entry, looked up): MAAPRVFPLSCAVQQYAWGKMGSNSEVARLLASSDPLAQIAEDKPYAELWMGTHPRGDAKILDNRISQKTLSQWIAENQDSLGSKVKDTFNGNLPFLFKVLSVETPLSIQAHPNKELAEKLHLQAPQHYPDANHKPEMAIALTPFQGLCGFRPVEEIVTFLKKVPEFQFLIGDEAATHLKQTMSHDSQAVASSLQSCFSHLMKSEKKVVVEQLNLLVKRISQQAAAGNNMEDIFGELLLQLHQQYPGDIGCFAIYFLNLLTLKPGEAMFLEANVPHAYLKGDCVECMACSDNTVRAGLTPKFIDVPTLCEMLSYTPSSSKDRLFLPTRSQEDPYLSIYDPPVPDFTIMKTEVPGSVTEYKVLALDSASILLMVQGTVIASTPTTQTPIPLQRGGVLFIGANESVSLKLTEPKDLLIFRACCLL

inhibition, inactive:
CCOc1cc(C2NC(=O)NC(c3ccccc3)=C2C(C)=O)ccc1OC(C)=O (stereo not drawn) 7%, CCOC(=O)c1sc(N)c(C(=O)OC)c1C 7%, Cc1ccc2oc(-c3ccccc3C(=O)O)cc(=O)c2c1 -3.3%, Cc1ccc(-n2c(N)c(C(=O)N3CCOCC3)sc2=S)cc1 36.2%, CCN(CC)S(=O)(=O)c1ccc(C(=O)NCc2n[nH]c(=S)n2Cc2ccccc2)cc1 10.2%, COc1c(/C=N/Nc2ccc([N+](=O)[O-])cc2[N+](=O)[O-])c(C)nn1-c1ccccc1 8.9%, CCN(CC)c1ccc(/C=N/Nc2nc3ccccc3[nH]2)c(O)c1 29.1%, CC(C)C(=O)Nc1cccc(C(=O)N2CCCCC2C)c1 (stereo not drawn) 15.5%, Cc1ccc(NS(=O)(=O)c2cc(C(=O)O)ccc2Cl)c(C)c1 -31.1%, Cc1nc2sc(C(c3cccc(F)c3)N3CC(C)OC(C)C3)c(O)n2n1 (stereo not drawn) -12.7%, COC(=O)c1c(-c2ccccc2)csc1NC(=O)C1CC=CCC1C(=O)O (stereo not drawn) -6.8%, C/C(=C\C(=O)OCC(=O)NCc1ccccc1)C(=O)OCC(=O)NCc1ccccc1 6%, N=c1sccn1CC(=O)NCc1ccc(Cl)cc1Cl -8.6%, c1cnc2c(c1)ccc1cccnc12 5.7% and 24.3%, Clc1ccc(OCc2nnc(-c3ccccc3Br)o2)c(Cl)c1 -0.9%, CC(C)CN(C(=O)CN1CCC(C)CC1)c1c(N)n(CC(C)C)c(=O)[nH]c1=O -5.2%, CCOC(=O)c1c(NC(=S)Nc2cc([N+](=O)[O-])ccc2OC)sc2c1CCCCC2 28.1%, CCOc1ccc(CNC(=O)CCCOc2cc(=O)n(C)c3ccccc23)cc1 -6.3%, Cn1cccc1CC(=O)N/N=C/c1cccc2ccccc12 4.2%, Cc1cccc(Nc2c([N+](=O)[O-])c(=O)n(C)c3ccccc23)c1 2.7%, O=C(Cc1ccccc1)NCc1ccccn1 -4.7%, C[n+]1ccccc1C1CCCC/C1=N\Nc1ccc([N+](=O)[O-])cc1[N+](=O)[O-] (stereo not drawn) -5.6%, CCOc1ccccc1-n1c(SCC(=O)NC2CCCC2)nnc1-c1ccoc1C 17.9%, CC(=O)c1nnn(-c2ccc([N+](=O)[O-])cc2C)c1C -15.2%, O=C(Nc1cc(N2CCOCC2)ncn1)c1ccc(F)cc1 5.3%, CCO/N=C(\C)c1c(O)c(CC)c(-c2ccccc2)n(-c2ccccc2)c1=O 9.9%, c1ccc2c(-c3nn[nH]n3)cccc2c1 -8.6%, O=C(COC(=O)c1cccnc1Cl)Nc1ccccc1OC(F)F -0.4%, S=c1nc(-c2ccccc2)n(CCCn2ccnc2)c2c1CCCC2 1.7%, COc1ccc(C(=O)OCC(=O)NCCCc2ccccc2)cc1[N+](=O)[O-] 9.8%, O=C(c1cc2nc(-c3ccco3)cc(C(F)(F)F)n2n1)N1CCCCCC1 -12.3%, O=C1COc2ccc(C(=O)c3ccccc3C(=O)O)cc2N1 -8.8%, O=C(NCCN1CCOCC1)NC1(C(F)(F)F)Oc2ccccc2O1 8.2%, COc1ccc2c(c1)C(=O)N(c1ccccc1C)C(=O)C2(C)C -9.2%, O=C(CNS(=O)(=O)c1cccs1)Nc1ccc2c(c1)OCCO2 9.1%, O=C(NCc1ccc(F)cc1)C(c1cccs1)N(C(=O)c1csnn1)C1CC1 (stereo not drawn) 0.7%, Cc1ccc2cc(C=O)c(Cl)nc2c1 37.4%, Cc1cc(O)c2c(c1)C(O)(C1OC(CO)C(O)C(O)C1O)c1cccc(O)c1C2=O (stereo not drawn) 2%, COc1cc(OC)c(Cl)cc1N 9.7%, O=C(Nc1cc2c(oc1=O)CCCC2=O)c1cccc(Cl)c1 -17.4%, Cc1cc2n(n1)SC(Nc1ccccc1)N2 (stereo not drawn) 24.7%, COc1cccc(/C=N/NC(=O)Cn2ccnc2C)c1 14.6%, CCCn1nnnc1NC(=O)c1cc(Br)ccc1OC 0.2%, CCC(C)CCCCNC1=NCCS1 (stereo not drawn) -16.3%, OCCCc1ccc(O)c(O)c1 35.2%, O=C(CSc1ncnc2ccccc12)c1ccc2c(c1)OCCO2 9.1%, O=C(Oc1ccc(C(=S)N2CCOCC2)cc1)c1ccc(Br)cc1 5.3%, COc1ccc2c(c1)CCc1sc(NC(=O)c3ccc(C)cc3)nc1-2 19.4%, CC(=O)Nc1ccc(S(=O)(=O)NNC(=O)COc2ccc(C)cc2)cc1 0.9%, Cc1ccc(S(=O)(=O)N2CCCC2C(=O)Nc2nccs2)cc1 (stereo not drawn) -9.8%, COCc1cc(C)nc(N2CCNCC2)c1C#N -0.4%, C/C(=N\NC(=O)c1ccccc1)c1ccc(C)c([N+](=O)[O-])c1 12.4%, CCCOc1ccc(C2NC(=S)NC(C)=C2C(=O)c2ccccc2)cc1OC (stereo not drawn) -34.6%, O=c1cc(-c2ccc(O)c(O)c2)oc2cc(O)c(C3OC(CO)C(O)C(O)C3O)c(O)c12 (stereo not drawn) 45.4%, Cc1cccc2cc3c(nc12)SC(=NCC1CCCO1)N(Cc1ccco1)C3 (stereo not drawn) 7.4%, Nc1ccc2nc[nH]c2c1 -17.5%, COc1cc(NC(=O)C(C)Oc2ccccc2)c(C(=O)O)cc1OC (stereo not drawn) 10.7%, CN(/N=C/c1ccc(Br)o1)C1=NS(=O)(=O)c2ccccc21 -7.5%, CNc1ccc2nnc(C(F)(F)C(F)(F)C(F)(F)F)n2n1 -0.7%, O=C(N/N=C/c1ccncc1)c1nc(-c2ccccc2)n2c1CCCCC2 5.7%, CCC(C)(C)NC(=O)C(c1cccn1C)N(C(=O)Cn1nnc2ccccc21)c1ccccc1OC (stereo not drawn) -6.8%, Cc1nc2cc(NC(=O)N3CCCCC3)ccc2n1C 16.1%, c1ccc2c3c([nH]c2c1)-c1[nH]ncc1CC3 49%, CN(Cc1ccccc1)C(=S)Nc1cccnc1 0.8%, O=C(COc1ccccc1-c1ccccc1)N/N=C/c1ccc2ccccc2c1 8.9%, CCCCNS(=O)(=O)c1ccc(NC(=O)C(Sc2ccccc2)c2ccccc2)cc1 (stereo not drawn) 23.4%, O=[N+]([O-])c1ccc(N2CCN(S(=O)(=O)c3ccc4ccccc4c3)CC2)cc1NCC1CCCO1 (stereo not drawn) 5.7%, Cc1cc(C)c(C#N)c(SCc2[nH]nc3c2C(c2ccc(F)cc2)C(C#N)=C(N)O3)n1 (stereo not drawn) 12.8%, CCC(=O)c1c[nH]c(C(=O)NCCCn2ccnc2)c1 10.2%, COc1cccc(NC(=S)NNC(=O)CCn2cc([N+](=O)[O-])cn2)c1 9.6%, CCC(O)c1c(-c2ccccc2)nn(C)c1Cl (stereo not drawn) 1.3%, Cc1nc2[nH]c(=S)n(C)c(=O)c2nc1C -17.3%, CCCCCCCNC(=O)COc1ccc2c(c1)C(=O)CC(C)(C)O2 2.9%, O=C(O)c1cc2c(ccc3ccccc32)o1 4.1%, COC(=O)c1cc(O)c(O)c(O)c1 34%, CCOC(=O)N1CCN(c2nc(C)cc(C(F)(F)F)n2)CC1 15.5%, CCN(CC)c1ccc(/C=C2\NC(=O)NC2=O)cc1 9.7%, O=c1c2ccccc2nc2c3ccccc3c(NCc3cccnc3)nn12 6.3%, O=C(Cn1cc2c(n1)CCCC2)NCC1CCCO1 (stereo not drawn) 3.4%, O=C(O)c1nn(-c2ccccc2)c(-c2ccccc2)c1C(=O)c1ccccc1 -12.5%, NC(=O)c1sc2nc3c(cc2c1N)CCC3 -8%

inhibition, active:
Cc1cc2nc3c(=O)n(C4CCCCC4)c(=O)[nH]c3nc2cc1N 51.7%, Cc1cccc(N2CCc3c2nc2ccc(Br)cc2c3N)c1 69.9%, Cc1ccc(OCC(=O)Nc2ccc(-c3nc4ncccc4o3)cc2)c(C)c1 97.8%, CCc1ccc(NC(=S)Nn2cnnc2)cc1 54.2%, CCn1c(C)c(CS(=O)(=O)c2ccccc2)[nH]c1=O 85.5%, O=C(NC1CCCCC1)c1sc(=S)n2c1[nH]c(=O)c1ccccc12 51.2%, CC1(C)CNc2cc(N)ccc2S1 82.8%, COCCN=c1scc(-c2ccco2)n1/N=C/c1ccc(O)c(O)c1O 69.7%, C/C(=N/NC(=O)c1cc(O)c(O)c(O)c1)c1ccc([N+](=O)[O-])cc1 64.5%, COc1ccccc1NS(=O)(=O)c1cc(NC(=O)C2CCCC2)ccc1N1CCOCC1 55.7%, C[C@@H]1CN=C2N(CCNC(=O)CCC3CCCCC3)[C@H](Cc3ccc(O)cc3)CN21 85.3%, O=[N+]([O-])C1=CC=C2C(=NC3(CCCCC3)N2O)C1=NC1CCCCC1 87.5%, CN=C1C([N+](=O)[O-])=CC=C2C1=NC1(CCCCC1)N2O 70.6%, O=C(O)CNC(=O)CC1S/C(=N/N=C2\CSC(=O)N2)NC1=O (stereo not drawn) 59.9%, CCNc1nc(NCC)nc(N/N=C/c2ccc(O)c(O)c2)n1 61.4%, Cc1ccc(Nc2nnns2)cc1 57.4%, COc1ccc(OC)c(Nc2nc(=O)c3cccnc3s2)c1 68.3%, Oc1cccc(/C=N/NC(=S)Nc2cccnc2)c1O 55.6%, O=C(CSc1ccc(-c2ccccn2)nn1)c1ccc(F)cc1 62.5%, Cc1ccc2[nH]c(=O)c(C(c3nnnn3C3CCCC3)N3CCCc4ccccc43)cc2c1 (stereo not drawn) 57.3%, COc1cc2c(cc1OC)C1=C(C#N)CN(CC(=O)O)CN1CC2 70.5%, CCN(CC)c1ccc(/C=N/Nc2nc3ccccc3[nH]2)cc1 53%
